KB-3-1 cytotox: qHTS assay for MDR1-selective chemotherapeutics: Primary screen using the parental adenocarcinoma cell KB-3-1. Potency, µM (highest dose often 46.1 µM), most hits filed as cytotoxic. KB-3-1 viability, CellTiter-Glo ATP luminescence, 72 h. hit rate 1.4% among 400,000; also: % is scaled to controls: 0 for no effect and ±100 for the full control effect; nearly all actives have a fitted effect of over 60% in size
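Viability of parental KB-3-1 cells, measured by CellTiter-Glo luminescence, followed a 72 h incubation at 37 °C with pinned compounds in phenol-red-free DMEM containing 10% FBS.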
SW480 rerep: A quantitative high throughput screen for small molecules that induce DNA re-replication in SW480 colon adenocarcinoma cells; SW480 DNA re-replication, Hoechst DNA content imaging, 48 h; hit rate 1.8% among 340,000; Potency, µM (highest dose often 46.1 µM), for inactives: top-dose re-replication activation, hits mostly activators; AID 624297, 2012; also: % of control where 0% means no effect; nearly all actives have a fitted effect of over 55% in size
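Readout is total intensity of Hoechst-stained nuclei, excited at 405 nm and collected at 500-530 nm. Compound treatment lasted 48 hr at 37 C in 5% CO2 before staining.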
KB-V1 MDR tox: qHTS assay for MDR1-selective chemotherapeutics: Primary screen using the drug-selected MDR subline cells KB-V1. KB-V1 MDR cells viability, CellTiter-Glo, 72 h. Potency, µM (series often up to 46.1 µM), most hits filed as cytotoxic. hit rate 3.4% among 400,000; also: % is scaled to controls: 0 for no effect and ±100 for the full control effect; nearly all actives have a fitted effect of over 60% in size
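Compound-treated KB-V1 multidrug-resistant cells, 72 h, 37 degrees C; viability by CellTiter-Glo. Fitted qHTS curves give the values.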
HT1080NT lethal: qHTS for induction of synthetic lethality in tumor cells producing 2HG: qHTS for the HT-1080-NT fibrosarcoma cell line; HT-1080-NT fibrosarcoma viability, CellTiter-Glo ATP luminescence, 48 h; Potency, µM (highest dose often 46.1 µM), without a hit: at the highest dose activity, negative = less viability, hits mostly cytotoxic; hit rate 1.6% among 360,000; AID 686970, 2013;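 also: NT is the 2HG producing partner of a matched IDH1 knockdown line; 0% = DMSO-treated cells and -100% = media-only wells without cells; nearly all actives have a fitted effect of over 55% in size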
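Viability by CellTiter-Glo luminescence after 48 h compound exposure at 37C of HT-1080-NT cells (750/well, RPMI, 5% FBS). % activity scaled between DMSO wells and medium-only wells, then curve-fitted and categorized by curve class.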
HT1080 IDH1KD tx: qHTS for induction of synthetic lethality in tumor cells producing 2HG: qHTS for the HT-1080-IDH1KD cell line. HT-1080 IDH1 knockdown viability, ATP luminescence, 48 h. Potency, µM (doses to about 46.1 µM), for the others: at the highest dose activity, negative = toxicity, hits mostly cytotoxic. hit rate 2% among 360,000. AID 686971, 2013;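 also: 0% = DMSO wells and -100% = cell-free medium wells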
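In this qHTS, HT-1080 cells depleted of IDH1 are exposed for 48 h at 37 °C to compound titrations. Toxicity is scored from CellTiter-Glo luminescence, with DMSO as full viability and medium alone as none.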
MCF10A rerep: A quantitative high throughput screen for small molecules that induce DNA re-replication in MCF 10a normal breast cells | Potency, µM (top dose mostly 46.1 µM), inactives show top-dose activity, positive = re-replication, most hits filed as activators | AID 624296, 2012 | MCF 10A DNA re-replication, Hoechst nuclear intensity, 48 h | hit rate 2.9% among 350,000; also: % of control where 0% means no effect; nearly all actives have a fitted effect of over 50% in size
* marks the source's active call; other numbers are inactive results; i = inactive; u = inconclusive; x = not tested or not shown; [ ] = remark or other dose. A selection: hits, their analogues and other compounds. The true share with any hit is near 8%. Calls follow the shape of the dose curve; as a rule, active = well fitted curve in the direction sought with a large enough effect; inconclusive = small, poorly fitted or top-dose-only effect, or another doubt; inactive = no such curve, though single readings can be large; an effect the other way counts as inactive or inconclusive. Potency is read from the fitted curve at half-maximal effect.

SMILES	KB-3-1 cytotox	SW480 rerep	KB-V1 MDR tox	HT1080NT lethal	HT1080 IDH1KD tx	MCF10A rerep
Oc1ccc(/C=N/N=C(c2ccccc2)c2ccccc2)c(O)c1O	u	-2.1%	i	-15.4%	u	20.6µM*
Cc1cc(C(F)F)n2nc(C(=O)Nc3sc4c(c3C#N)CCC4)nc2n1	i	14.9%	20.6µM*	6.6%	2.6%	-33.6%
O=C(Nc1ccc(O)cc1)c1cc2n(n1)C(C(F)(F)F)CC(c1ccco1)N2 (configuration not stated)	10.3µM*	u	u	u	u	u
Cc1ccc(Cn2c(-n3nc(C)cc3C)nc3c2c(=O)[nH]c(=O)n3C)cc1	i	-1.3%	i	8.2%	4.7%	0.0%
Cc1cc2nn(-c3ccc(F)cc3)nc2cc1NC(=O)c1ccc(C(C)(C)C)cc1	i	x	i	x	x	x
CCOc1ccc(OCc2nnc(SCC(=O)NC3CCS(=O)(=O)C3)n2-c2ccc(Cl)cc2)cc1 (configuration not stated)	i	-2.0%	i	2.3%	-4.7%	1.1%
COc1cc(C2c3cc4c(cc3OC(NCc3ccccc3)C2C)OCO4)cc(OC)c1OC (configuration not stated)	0.581µM*	4.61µM*	u	1.64µM*	1.16µM*	1.64µM*
Cc1ccc(C(=O)Nc2cc(C(C)C)c(O)c(C(C)C)c2)cc1	u	-0.9%	16.4µM*	1.2%	-9.7%	-2.0%
O=C(CCc1ccc(Oc2cc([N+](=O)[O-])cc([N+](=O)[O-])c2)cc1)NC1CCCC1	i	-59.4%	i	-5.8%	-3.9%	3.6%
CCOC(=O)c1cc(-c2ccco2)nc2c1c(C)nn2-c1ccccc1	i	14.7%	i	3.5%	6.1%	9.2µM*
Nc1c(C(=O)Nc2ccc(Cl)cc2)sc2nc(N3CCOCC3)c3c(c12)CCCC3	i	15.7%	i	0.8%	-3.4%	2.06µM*
O=C(Cc1ccccc1)Nc1ncnc2c1C(c1ccccc1)c1c(ccc3ccccc13)O2 (configuration not stated)	u	u	18.4µM*	x	x	u
CC1(C)N=C(N)N=C(N)N1c1cccc(CC(=O)Nc2ccccc2)c1	i	x	i	9.2µM*	3.26µM*	x
O=C(Nc1ccc(-c2nc3ccccc3s2)cc1)c1cc(-n2cnnc2)ccc1Cl	u	1.1%	i	10µM*	11.2µM*	2.2%
COc1ccccc1CCC(=O)Nc1ccc2c(c1)c(=O)n(C)n2-c1cccs1	3.26µM*	x	i	u	u	x
C=CCn1c(-c2cccc(Cl)c2)n[nH]c1=S	i	-3.1%[9.22 µM]	i	16.1%	3.7%	-2.6%
COc1ccccc1-c1cc(C(=O)N/N=C\c2cnn(C)c2C)c2ccccc2n1	i	0.6%	u	-7.2%	-4.6%	u
Cc1ccc(S(=O)(=O)N2C[C@H]3C(=O)C[C@@H](c4ccccc4)N(S(=O)(=O)c4ccc(C)cc4)[C@H]3C[C@H]2c2cccc(Cl)c2)cc1	i	x	i	2.9%	-2.5%	x
COc1cc2nc(SCC(=O)Nc3c(C)cc(C)cc3C)n3nc(CCn4c(C)nc5ccccc54)nc3c2cc1OC	i	x	i	x	x	x
COc1ccc(NS(=O)(=O)CC23CCC(CC2=O)C3(C)C)cc1 (configuration not stated)	i	-3.5%	u	-0.3%	3.6%	5.6%
CCCCCCCCN1[C@@H](CC(=O)O)c2cc(C(F)(F)F)ccc2S1(=O)=O	i	u	i	-8.2%	-14.2%	21.8%
Cc1ccccc1-n1c(C)nnc1SCC(=O)NCC1CCCO1 (configuration not stated)	i	2.1%	i	u	22.4µM*	-2.4%
NC(c1csc(NC(=O)Nc2ccc(OC(F)(F)F)cc2)n1)C1CCCCC1 (configuration not stated)	u	x	u	16.4µM*	u	x
O=C(CCCCCN1C(=O)CCC1=O)Nc1ccc(Cl)c(C(F)(F)F)c1	i	-1.0%	16.4µM*	-30.0%	u	2.6%
COc1ccc(S(=O)(=O)N2CCOCC2)cc1NC(=O)Cc1c(Cl)cccc1Cl	i	x	i	0.6%	2.2%	-0.8%
SMILES	KB-3-1 cytotox	SW480 rerep	KB-V1 MDR tox	HT1080NT lethal	HT1080 IDH1KD tx	MCF10A rerep
CC(C(=O)Nc1c2c(cc3c1CCC3)CCC2)N1CCCC1 (configuration not stated)	i	-9.3%	i	-6.1%	1.0%	0.0%
CCN(CC)S(=O)(=O)c1ccc(C(=O)NNC(=O)c2csc(N3CCOCC3)n2)cc1	i	-0.1%	i	-0.9%	-16.6%	2.7%
Cc1cc(N2CCOCC2)ccc1/C=C\[N+](=O)[O-]	i	5.8µM*	u	4.11µM*	5.8µM*	18.4µM*
Cc1ccc(Cn2c(=O)n(CC3CCC(C(=O)N4CCC(C)CC4)CC3)c(=O)c3sccc32)cc1 (configuration not stated)	i	x	i	x	x	x
CC(=O)c1cnc(-c2cccc(Cl)c2)s1	i	-38.3%	u	1.0%	3.5%	2.06µM*
COc1ccc(-c2nc3ccc(Cl)cn3c2Nc2ccc(C)cc2)cc1	i	x	i	x	x	x
COc1ccc(C2CC(c3ccc(OC)c(OC)c3)=NN2C(=O)c2ccccc2)cc1 (configuration not stated)	i	4.5%	i	3.2%	0.0%	-4.9%
O=C(Oc1ccccc1)c1c(Cl)cccc1P(=O)(O)O	i	0.8%	i	26.8%	12.7%	-0.9%
COc1ccc(N(C)S(=O)(=O)c2ccc(Cl)c(C(=O)NCCc3ccc(Cl)cc3)c2)cc1	u	-0.6%	u	1.7%	-12.9%	u
O=C(/C=C/c1ccccc1)n1cnnc1SC/C=C/c1ccccc1	i	-3.3%	i	1.0%	13.4%	27.4%
CC1CN(C(=O)c2cc(S(=O)(=O)N3CCCCC3)ccc2Cl)CC(C)O1 (configuration not stated)	i	1.5%	20.6µM*	11.6%	5.5%	2.2%
CCCCn1cnc2c(sc3nc4c(cc32)CSC(C)(C)C4)c1=O	i	-7.2%	20.6µM*	-4.0%	-3.6%	4.6%
CCOc1ccc(N2C(=O)CC(SC(=NC)Nc3ccc(F)cc3)C2=O)cc1 (configuration not stated)	i	-2.1%[9.22 µM]	i	-9.5%	-9.4%	-3.3%
COc1ccc(Cl)cc1NC(=O)CN(C)C(=O)CN1C(=O)NC(C)(c2ccc3ccccc3c2)C1=O (configuration not stated)	10.3µM*	-1.7%	u	u	u	u
COc1ccc(NC(=S)NN(C)C(=S)Nc2ccc(OC)cc2)cc1	u	3.66µM*	u	1.46µM*	1.3µM*	u
COc1nc(N2CCCCCC2)nc(N2CCCCCC2)n1	u	18.6%	14.6µM*	-6.7%	-19.1%	18.4µM*
COc1ccc(-c2cc(C3CCN(Cc4cccc(C(F)(F)F)c4)CC3)[nH]n2)cc1	u	u	u	16.4µM*	u	u
Cc1nc2sc(C#N)c(N)c2c2c1CCCC2	i	-4.3%[9.22 µM]	i	17.4%	8.7%	-9.7%
CCN(CC)C(=O)c1sc(NC(=O)Cc2cccs2)c(C#N)c1C	i	15.9%	u	7.7%	-12.7%	0.9%
CCc1noc(C)c1C(=O)Nc1nc(-c2ccc(OC)c(OC)c2)cs1	i	u	10.3µM*	-10.9%	-9.9%	20.9%
COc1cccc(/C=N/NC(=O)c2ccc(-c3ccccc3)cc2)c1O	5.8µM*	u	u	u	u	u
